Data published in PMC7862700, “An all-to-all approach to the identification of sequence-specific readers for epigenetic DNA modifications on cytosine”.

Legend:
Experiment in all cases: DAPPL (digital affinity profiling via proximity ligation, sequencing); 10 mM Tris-HCl pH 7.5, 50 mM NaCl, 1 mM DTT, 4% glycerol, room temperature, 30 min; GST-TFs on glutathione beads, 16-mer random dsDNA library, 0.1% formaldehyde crosslink after washing; high values mean tight binding
FEV = molecular target: T1, FEV (Homo sapiens, UniProt Q99581 1-238); settings: protein: recombinant; tags: N-terminal GST; dsDNA, one strand shown
T1 sequence: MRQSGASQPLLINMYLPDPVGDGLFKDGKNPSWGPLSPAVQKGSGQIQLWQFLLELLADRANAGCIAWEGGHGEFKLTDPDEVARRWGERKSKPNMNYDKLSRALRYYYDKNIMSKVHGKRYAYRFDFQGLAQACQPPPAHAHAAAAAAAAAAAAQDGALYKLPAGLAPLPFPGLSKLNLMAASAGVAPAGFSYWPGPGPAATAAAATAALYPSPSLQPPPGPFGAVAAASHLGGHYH
How it was run: (§1)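 Human transcription factors fused to GST were expressed in yeast, captured on glutathione beads, given DNA barcodes and pooled with a GST-only negative control. Pools were incubated with 200 nmole of a 16-mer random double-stranded DNA library in Tris/NaCl/DTT/glycerol buffer at room temperature for 30 min. They were then washed, crosslinked with 0.1% formaldehyde, proximity-ligated (BsaI/T4 ligase, 1 h, 37 °C), PCR-amplified and sequenced on an Illumina NextSeq500. Binding signal is each 6-mer's read frequency for a factor divided by its frequency for the GST control.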

ETV5 = ETV5 (Homo sapiens, UniProt P41161 1-510); settings: protein: recombinant; tags: N-terminal GST; dsDNA, one strand shown
How it was run: as §1

HSF1 = HSF1 (Homo sapiens, UniProt Q00613 1-529); settings: protein: recombinant; tags: N-terminal GST; chain copies: 3; dsDNA, one strand shown
How it was run: as §1

SPIC = molecular target: T2, SPIC (Homo sapiens, UniProt Q8N5J4 1-248); settings: protein: recombinant; tags: N-terminal GST; dsDNA, one strand shown
T2 sequence: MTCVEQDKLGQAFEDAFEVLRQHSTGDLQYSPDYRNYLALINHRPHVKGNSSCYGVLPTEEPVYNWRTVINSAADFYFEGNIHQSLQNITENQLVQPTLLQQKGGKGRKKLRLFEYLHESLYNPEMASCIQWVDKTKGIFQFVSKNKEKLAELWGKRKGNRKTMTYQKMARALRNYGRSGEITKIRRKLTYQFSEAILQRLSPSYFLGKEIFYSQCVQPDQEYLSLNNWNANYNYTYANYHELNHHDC
How it was run: as §1

ELF4 = ELF4 (Homo sapiens, UniProt Q99607 1-663); settings: protein: recombinant; tags: N-terminal GST; dsDNA, one strand shown
How it was run: as §1

ELK4 = molecular target: T3, ELK4 (Homo sapiens, UniProt P28324-2 1-405); settings: protein: recombinant; tags: N-terminal GST; dsDNA, one strand shown
T3 sequence: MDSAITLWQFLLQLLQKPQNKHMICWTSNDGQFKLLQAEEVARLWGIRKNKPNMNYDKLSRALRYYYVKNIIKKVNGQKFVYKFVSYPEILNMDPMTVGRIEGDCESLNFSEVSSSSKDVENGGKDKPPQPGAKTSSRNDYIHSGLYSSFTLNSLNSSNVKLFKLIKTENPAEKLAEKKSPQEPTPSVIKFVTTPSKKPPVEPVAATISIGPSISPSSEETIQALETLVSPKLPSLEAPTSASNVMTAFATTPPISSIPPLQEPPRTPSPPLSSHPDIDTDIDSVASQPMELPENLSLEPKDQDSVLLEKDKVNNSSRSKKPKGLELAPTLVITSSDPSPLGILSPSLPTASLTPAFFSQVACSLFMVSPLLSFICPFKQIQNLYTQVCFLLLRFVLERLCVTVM
How it was run: as §1

ETV2 = molecular target: T4, ETV2 (Homo sapiens, UniProt O00321 1-342); settings: protein: recombinant; tags: N-terminal GST; dsDNA, one strand shown
T4 sequence: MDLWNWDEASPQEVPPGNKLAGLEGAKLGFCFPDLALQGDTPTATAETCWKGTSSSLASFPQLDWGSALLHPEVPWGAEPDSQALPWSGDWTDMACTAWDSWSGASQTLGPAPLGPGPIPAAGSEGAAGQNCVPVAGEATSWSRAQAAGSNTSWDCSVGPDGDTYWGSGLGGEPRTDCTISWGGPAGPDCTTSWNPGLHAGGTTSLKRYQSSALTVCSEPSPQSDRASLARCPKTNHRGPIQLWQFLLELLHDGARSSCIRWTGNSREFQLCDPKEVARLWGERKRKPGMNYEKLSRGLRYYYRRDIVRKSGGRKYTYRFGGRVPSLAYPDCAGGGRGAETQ
How it was run: as §1

ELF3 = molecular target: T5, ELF3 (Homo sapiens, UniProt P78545 1-371); settings: protein: recombinant; tags: N-terminal GST; dsDNA, one strand shown
T5 sequence: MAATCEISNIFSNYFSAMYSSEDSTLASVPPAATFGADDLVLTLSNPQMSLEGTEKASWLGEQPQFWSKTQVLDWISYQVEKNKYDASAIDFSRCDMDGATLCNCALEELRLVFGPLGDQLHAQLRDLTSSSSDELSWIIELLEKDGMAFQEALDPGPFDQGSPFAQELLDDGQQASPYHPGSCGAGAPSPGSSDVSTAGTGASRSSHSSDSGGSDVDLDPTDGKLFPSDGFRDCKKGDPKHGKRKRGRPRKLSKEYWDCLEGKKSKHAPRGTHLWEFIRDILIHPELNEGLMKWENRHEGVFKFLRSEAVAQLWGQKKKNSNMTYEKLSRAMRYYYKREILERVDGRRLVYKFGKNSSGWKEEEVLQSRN
How it was run: as §1

CRX = CRX (Homo sapiens, UniProt O43186 1-299); settings: protein: recombinant; tags: N-terminal GST; dsDNA, one strand shown
How it was run: as §1

ETV1 = ETV1 (Homo sapiens, UniProt P50549 1-477); settings: protein: recombinant; tags: N-terminal GST; dsDNA, one strand shown
How it was run: as §1

ERF = molecular target: T6, ERF (Homo sapiens, UniProt P50548 1-548); settings: protein: recombinant; tags: N-terminal GST; dsDNA, one strand shown
T6 sequence: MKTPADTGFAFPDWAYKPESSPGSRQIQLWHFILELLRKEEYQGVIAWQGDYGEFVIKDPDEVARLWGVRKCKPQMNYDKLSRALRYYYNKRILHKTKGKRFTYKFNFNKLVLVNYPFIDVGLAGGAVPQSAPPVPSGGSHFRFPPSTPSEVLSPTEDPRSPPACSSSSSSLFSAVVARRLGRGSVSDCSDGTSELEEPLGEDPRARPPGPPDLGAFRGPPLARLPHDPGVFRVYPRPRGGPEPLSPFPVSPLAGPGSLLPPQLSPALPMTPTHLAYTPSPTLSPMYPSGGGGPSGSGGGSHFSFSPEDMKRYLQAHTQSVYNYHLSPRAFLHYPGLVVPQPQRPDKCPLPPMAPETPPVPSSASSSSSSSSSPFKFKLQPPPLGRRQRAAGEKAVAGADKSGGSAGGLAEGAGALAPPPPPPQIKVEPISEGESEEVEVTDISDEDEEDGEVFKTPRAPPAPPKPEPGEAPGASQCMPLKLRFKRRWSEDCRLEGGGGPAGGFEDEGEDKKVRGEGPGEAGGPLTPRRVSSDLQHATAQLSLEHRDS
How it was run: as §1

ETV3L = molecular target: T7, ETV3L (Homo sapiens, UniProt Q6ZN32 1-361); settings: protein: recombinant; tags: N-terminal GST; dsDNA, one strand shown
T7 sequence: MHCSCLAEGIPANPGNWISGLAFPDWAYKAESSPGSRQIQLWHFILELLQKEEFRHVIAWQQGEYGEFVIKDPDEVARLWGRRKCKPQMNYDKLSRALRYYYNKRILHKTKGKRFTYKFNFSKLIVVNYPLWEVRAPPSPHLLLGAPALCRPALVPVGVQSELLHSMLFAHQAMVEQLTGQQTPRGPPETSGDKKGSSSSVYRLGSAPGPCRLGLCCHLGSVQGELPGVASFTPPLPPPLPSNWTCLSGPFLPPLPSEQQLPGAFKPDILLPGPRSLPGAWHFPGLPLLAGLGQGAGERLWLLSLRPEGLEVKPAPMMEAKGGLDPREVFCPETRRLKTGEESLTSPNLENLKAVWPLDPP
How it was run: as §1

ETS2 = molecular target: T8, ETS2 (Homo sapiens, UniProt P15036 1-469); settings: protein: recombinant; tags: N-terminal GST; dsDNA, one strand shown
T8 sequence: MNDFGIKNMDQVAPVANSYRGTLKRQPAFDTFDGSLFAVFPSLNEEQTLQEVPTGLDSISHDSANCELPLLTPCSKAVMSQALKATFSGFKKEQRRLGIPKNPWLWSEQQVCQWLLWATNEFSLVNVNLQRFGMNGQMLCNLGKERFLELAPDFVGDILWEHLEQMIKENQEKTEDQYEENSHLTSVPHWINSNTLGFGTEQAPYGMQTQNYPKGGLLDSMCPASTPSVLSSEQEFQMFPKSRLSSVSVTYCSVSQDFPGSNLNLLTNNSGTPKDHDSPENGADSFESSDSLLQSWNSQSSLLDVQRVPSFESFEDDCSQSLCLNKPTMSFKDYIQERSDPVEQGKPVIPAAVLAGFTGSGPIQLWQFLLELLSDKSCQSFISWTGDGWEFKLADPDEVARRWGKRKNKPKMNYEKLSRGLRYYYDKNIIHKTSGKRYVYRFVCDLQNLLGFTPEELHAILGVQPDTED
How it was run: as §1

SPDEF = molecular target: T9, SPDEF (Homo sapiens, UniProt O95238 1-335); settings: protein: recombinant; tags: N-terminal GST; dsDNA, one strand shown
T9 sequence: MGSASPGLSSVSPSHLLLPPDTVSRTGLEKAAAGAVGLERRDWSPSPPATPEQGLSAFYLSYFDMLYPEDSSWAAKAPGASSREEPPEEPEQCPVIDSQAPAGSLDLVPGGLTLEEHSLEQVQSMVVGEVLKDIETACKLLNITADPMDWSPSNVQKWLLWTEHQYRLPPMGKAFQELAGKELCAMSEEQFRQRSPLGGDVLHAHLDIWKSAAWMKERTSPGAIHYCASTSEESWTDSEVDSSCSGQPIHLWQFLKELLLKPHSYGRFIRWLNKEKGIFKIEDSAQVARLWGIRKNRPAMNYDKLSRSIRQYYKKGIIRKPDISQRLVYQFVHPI
How it was run: as §1

ETV7 = molecular target: T10, ETV7 (Homo sapiens, UniProt Q9Y603 1-341); settings: protein: recombinant; tags: N-terminal GST; dsDNA, one strand shown
T10 sequence: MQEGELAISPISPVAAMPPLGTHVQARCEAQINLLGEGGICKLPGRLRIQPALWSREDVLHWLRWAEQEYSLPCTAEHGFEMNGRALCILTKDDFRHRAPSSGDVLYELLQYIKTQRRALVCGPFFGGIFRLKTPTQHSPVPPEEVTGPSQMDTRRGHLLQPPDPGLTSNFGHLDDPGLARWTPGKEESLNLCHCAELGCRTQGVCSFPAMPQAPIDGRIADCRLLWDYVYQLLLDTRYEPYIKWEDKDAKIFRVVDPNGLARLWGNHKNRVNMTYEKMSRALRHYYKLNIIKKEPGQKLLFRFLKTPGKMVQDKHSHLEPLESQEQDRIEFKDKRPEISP
How it was run: as §1

ELF5 = molecular target: T11, ELF5 (Homo sapiens, UniProt Q9UKW6-2 1-255); settings: protein: recombinant; tags: N-terminal GST; dsDNA, one strand shown
T11 sequence: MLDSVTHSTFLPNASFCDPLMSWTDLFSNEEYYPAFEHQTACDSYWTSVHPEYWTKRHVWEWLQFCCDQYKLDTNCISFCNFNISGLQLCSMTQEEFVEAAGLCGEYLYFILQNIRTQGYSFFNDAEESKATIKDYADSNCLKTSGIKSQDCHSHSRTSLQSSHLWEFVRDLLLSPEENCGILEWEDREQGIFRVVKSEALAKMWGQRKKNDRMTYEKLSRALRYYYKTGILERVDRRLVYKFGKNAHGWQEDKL
How it was run: as §1

ETV3 = molecular target: T12, ETV3 (Homo sapiens, UniProt P41162-2 1-143); settings: protein: recombinant; tags: N-terminal GST; dsDNA, one strand shown
T12 sequence: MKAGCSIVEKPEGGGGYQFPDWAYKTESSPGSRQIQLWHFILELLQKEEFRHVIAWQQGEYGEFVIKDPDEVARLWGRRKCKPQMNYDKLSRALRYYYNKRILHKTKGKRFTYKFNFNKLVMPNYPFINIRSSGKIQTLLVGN
How it was run: as §1

ETV6 = ETV6 (Homo sapiens, UniProt P41212 1-452); settings: protein: recombinant; tags: N-terminal GST; dsDNA, one strand shown
How it was run: as §1

CRX, sequence (O43186 whole entry): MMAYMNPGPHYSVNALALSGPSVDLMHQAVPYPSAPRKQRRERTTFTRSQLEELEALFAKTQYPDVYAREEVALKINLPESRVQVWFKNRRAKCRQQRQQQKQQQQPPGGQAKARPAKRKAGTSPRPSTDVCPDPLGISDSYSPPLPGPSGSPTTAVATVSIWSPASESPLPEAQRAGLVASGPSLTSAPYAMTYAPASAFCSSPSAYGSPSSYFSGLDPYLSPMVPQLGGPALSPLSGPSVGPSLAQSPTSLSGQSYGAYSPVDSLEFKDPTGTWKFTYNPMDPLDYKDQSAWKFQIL
ETV5, sequence (P41161 whole entry): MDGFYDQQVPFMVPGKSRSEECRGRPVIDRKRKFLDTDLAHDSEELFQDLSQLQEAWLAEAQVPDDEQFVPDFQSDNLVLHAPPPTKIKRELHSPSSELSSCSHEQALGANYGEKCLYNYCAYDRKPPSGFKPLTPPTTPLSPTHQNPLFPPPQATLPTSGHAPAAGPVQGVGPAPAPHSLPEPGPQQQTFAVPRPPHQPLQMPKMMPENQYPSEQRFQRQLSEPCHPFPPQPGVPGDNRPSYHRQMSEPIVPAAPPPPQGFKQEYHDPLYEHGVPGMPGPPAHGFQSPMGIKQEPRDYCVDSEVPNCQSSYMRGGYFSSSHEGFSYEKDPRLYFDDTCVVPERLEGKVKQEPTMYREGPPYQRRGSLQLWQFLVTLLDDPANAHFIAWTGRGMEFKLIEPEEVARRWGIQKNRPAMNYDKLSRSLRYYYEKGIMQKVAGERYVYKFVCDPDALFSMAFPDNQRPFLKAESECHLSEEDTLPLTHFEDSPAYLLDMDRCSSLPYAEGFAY
ETV6, sequence (P41212 whole entry): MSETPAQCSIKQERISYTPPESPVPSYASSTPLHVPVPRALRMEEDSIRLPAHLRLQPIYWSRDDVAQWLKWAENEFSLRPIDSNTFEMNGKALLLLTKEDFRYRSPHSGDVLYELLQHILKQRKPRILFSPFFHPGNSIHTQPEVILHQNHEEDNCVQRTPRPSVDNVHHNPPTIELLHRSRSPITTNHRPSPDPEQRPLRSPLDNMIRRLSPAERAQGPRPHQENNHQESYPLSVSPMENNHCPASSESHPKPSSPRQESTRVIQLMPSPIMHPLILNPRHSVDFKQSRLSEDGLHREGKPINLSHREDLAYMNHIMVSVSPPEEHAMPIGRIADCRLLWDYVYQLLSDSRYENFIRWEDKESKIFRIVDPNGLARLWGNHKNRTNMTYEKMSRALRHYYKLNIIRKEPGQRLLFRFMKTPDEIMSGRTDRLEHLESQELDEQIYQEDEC
HSF1, sequence (Q00613 whole entry): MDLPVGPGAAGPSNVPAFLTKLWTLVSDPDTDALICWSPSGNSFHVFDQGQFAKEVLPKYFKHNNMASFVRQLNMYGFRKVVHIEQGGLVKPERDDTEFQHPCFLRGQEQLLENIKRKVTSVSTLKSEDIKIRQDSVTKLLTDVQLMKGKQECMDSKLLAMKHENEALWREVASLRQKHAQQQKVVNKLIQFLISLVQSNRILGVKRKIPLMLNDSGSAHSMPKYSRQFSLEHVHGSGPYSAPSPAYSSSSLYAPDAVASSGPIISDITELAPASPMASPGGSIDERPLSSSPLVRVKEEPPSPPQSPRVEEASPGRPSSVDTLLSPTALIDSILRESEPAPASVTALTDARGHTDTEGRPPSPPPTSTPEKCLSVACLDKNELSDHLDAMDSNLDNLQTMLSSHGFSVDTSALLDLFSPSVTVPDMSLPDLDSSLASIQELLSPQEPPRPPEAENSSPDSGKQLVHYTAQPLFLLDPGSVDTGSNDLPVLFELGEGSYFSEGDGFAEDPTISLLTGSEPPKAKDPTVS
ELF4, sequence (Q99607 whole entry): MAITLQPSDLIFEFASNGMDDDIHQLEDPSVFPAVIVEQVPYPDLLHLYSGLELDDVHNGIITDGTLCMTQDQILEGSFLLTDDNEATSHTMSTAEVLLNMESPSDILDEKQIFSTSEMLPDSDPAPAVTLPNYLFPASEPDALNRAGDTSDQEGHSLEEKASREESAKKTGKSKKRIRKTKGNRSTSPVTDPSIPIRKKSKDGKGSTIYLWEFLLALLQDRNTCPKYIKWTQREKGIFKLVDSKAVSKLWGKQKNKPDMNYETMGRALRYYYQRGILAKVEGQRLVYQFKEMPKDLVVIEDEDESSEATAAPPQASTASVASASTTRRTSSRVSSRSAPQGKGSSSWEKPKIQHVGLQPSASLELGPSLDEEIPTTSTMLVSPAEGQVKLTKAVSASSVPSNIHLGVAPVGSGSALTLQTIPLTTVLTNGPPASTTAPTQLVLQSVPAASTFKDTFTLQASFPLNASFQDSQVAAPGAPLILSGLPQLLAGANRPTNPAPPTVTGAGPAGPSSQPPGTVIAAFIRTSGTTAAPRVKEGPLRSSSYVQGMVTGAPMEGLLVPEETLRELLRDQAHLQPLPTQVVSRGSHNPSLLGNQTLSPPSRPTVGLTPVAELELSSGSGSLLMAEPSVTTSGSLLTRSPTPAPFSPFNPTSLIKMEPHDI
ETV1, sequence (P50549 whole entry): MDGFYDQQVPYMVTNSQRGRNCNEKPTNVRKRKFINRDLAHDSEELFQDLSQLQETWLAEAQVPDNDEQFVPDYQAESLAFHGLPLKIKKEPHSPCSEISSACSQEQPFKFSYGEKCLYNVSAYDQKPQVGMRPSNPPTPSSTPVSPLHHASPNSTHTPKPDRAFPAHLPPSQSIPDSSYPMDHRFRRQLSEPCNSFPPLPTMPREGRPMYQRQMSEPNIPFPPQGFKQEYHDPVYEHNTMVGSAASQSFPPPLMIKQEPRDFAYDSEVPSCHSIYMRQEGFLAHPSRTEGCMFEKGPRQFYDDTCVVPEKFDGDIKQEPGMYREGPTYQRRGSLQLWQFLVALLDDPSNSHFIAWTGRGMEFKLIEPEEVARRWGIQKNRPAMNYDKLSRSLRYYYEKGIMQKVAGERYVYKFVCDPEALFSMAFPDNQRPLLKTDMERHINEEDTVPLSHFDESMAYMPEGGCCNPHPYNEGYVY

For ATCCGG, the binding signal (FEV) was 4.68 fold enrichment (6-mer frequency, TF over GST control), the binding signal (ETV5) was 2.87 fold enrichment (6-mer frequency, TF over GST control) and the binding signal (HSF1) was 1.31 fold enrichment (6-mer frequency, TF over GST control). The binding signal (SPIC) was 2.35 fold enrichment (6-mer frequency, TF over GST control), the binding signal (ELF4) was 2.17 fold enrichment (6-mer frequency, TF over GST control) and the binding signal (ELK4) was 2.1 fold enrichment (6-mer frequency, TF over GST control). The binding signal (ETV2) was 2.6 fold enrichment (6-mer frequency, TF over GST control), the binding signal (ELF3) was 2.31 fold enrichment (6-mer frequency, TF over GST control) and the binding signal (CRX) was 1.48 fold enrichment (6-mer frequency, TF over GST control). The binding signal (ETV1) was 2.66 fold enrichment (6-mer frequency, TF over GST control), the binding signal (ERF) was 2.34 fold enrichment (6-mer frequency, TF over GST control) and the binding signal (ETV3L) was 2.49 fold enrichment (6-mer frequency, TF over GST control). The binding signal (ETS2) was 2.66 fold enrichment (6-mer frequency, TF over GST control), the binding signal (SPDEF) was 4.67 fold enrichment (6-mer frequency, TF over GST control) and the binding signal (ETV7) was 2.25 fold enrichment (6-mer frequency, TF over GST control). For the same sequence, the binding signal (ELF5) was 3.06 fold enrichment (6-mer frequency, TF over GST control), the binding signal (ETV3) was 2.9 fold enrichment (6-mer frequency, TF over GST control) and the binding signal (ETV6) was 2.37 fold enrichment (6-mer frequency, TF over GST control).
